Laboratory results as given in ChEMBL document CHEMBL1961873, “Compounds: GSK PKIS; Assays: Nanosyn kinase panel” (2012).
“And” between values parts separate entries of the source, which are not always exact repeats. Identical values can stand only once.

Columns and labels:
[1] = biological target: T1, Serine/threonine-protein kinase D2 (Homo sapiens) (UniProt Q9BZL6); details: at 1 µM;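 note: mean value of PRKD2 inhibition, from the GSK PKIS screening panel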
T1 sequence (whole entry): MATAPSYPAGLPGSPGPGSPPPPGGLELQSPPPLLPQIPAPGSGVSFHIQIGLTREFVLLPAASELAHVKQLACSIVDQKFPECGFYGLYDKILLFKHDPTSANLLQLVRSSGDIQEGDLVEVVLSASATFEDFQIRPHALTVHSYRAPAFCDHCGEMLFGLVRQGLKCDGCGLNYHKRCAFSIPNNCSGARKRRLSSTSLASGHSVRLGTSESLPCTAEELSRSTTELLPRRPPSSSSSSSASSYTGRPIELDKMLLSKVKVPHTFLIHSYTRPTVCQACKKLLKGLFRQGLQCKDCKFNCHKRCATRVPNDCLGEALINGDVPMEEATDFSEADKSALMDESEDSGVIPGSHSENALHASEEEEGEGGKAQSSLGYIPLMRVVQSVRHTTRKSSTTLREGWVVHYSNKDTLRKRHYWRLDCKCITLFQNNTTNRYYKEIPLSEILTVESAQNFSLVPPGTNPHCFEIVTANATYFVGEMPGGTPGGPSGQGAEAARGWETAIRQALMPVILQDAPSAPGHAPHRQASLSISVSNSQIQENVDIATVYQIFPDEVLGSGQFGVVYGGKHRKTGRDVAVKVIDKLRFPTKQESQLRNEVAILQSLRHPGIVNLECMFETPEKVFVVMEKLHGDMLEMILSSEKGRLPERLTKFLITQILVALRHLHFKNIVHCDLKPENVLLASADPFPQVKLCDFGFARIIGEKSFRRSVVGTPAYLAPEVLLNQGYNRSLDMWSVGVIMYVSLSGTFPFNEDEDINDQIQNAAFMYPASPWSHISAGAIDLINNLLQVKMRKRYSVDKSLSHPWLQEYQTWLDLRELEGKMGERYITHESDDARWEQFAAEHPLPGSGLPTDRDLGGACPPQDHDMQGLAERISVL

[2] = biological target: T2, Serine/threonine-protein kinase D3 (Homo sapiens) (UniProt O94806); details: at 0.1 µM
T2 sequence (whole entry): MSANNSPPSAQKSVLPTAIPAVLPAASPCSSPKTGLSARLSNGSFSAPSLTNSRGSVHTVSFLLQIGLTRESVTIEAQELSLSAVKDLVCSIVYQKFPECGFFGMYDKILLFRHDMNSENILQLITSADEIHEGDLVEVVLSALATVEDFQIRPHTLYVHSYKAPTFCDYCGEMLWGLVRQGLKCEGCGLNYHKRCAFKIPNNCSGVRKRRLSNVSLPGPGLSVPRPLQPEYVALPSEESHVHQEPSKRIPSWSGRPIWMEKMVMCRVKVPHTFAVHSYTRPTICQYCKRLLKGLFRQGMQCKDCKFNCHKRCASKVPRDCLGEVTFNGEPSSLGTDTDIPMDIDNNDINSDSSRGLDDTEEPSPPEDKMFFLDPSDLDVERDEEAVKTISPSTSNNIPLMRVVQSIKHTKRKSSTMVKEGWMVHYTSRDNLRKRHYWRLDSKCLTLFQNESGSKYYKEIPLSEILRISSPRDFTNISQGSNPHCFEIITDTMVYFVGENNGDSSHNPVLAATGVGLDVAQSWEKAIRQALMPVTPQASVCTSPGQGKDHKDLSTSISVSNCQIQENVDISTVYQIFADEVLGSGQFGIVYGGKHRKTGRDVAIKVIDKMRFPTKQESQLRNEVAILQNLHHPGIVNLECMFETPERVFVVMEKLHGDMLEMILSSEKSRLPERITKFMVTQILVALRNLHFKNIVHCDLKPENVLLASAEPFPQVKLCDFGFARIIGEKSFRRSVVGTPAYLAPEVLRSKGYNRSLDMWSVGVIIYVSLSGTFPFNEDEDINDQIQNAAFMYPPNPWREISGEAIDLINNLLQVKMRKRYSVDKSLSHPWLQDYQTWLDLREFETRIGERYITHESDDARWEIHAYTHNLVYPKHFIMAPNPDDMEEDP

[3] = biological target: T2, Serine/threonine-protein kinase D3 (Homo sapiens); details: at 1 µM
[4] = biological target: T3, cGMP-dependent protein kinase 1 (Homo sapiens) (UniProt Q13976); details: at 0.1 µM
T3 sequence (whole entry): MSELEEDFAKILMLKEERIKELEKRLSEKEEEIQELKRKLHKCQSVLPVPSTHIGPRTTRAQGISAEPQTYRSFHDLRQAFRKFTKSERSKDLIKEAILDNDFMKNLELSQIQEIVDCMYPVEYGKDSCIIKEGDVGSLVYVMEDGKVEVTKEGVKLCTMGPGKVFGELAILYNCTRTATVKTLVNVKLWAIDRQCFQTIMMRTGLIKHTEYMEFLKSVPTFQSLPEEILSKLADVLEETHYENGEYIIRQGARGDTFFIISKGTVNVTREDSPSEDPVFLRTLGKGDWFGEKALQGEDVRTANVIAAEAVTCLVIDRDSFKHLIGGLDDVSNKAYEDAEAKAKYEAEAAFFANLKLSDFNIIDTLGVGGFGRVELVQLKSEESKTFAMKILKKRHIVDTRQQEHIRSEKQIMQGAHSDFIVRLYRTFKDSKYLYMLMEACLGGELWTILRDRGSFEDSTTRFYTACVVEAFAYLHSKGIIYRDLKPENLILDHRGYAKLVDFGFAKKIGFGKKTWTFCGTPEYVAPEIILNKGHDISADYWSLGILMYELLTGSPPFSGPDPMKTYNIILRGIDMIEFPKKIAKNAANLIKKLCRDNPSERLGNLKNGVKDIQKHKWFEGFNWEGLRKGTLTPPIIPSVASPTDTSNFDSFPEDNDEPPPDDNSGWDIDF

[5] = biological target: T3, cGMP-dependent protein kinase 1 (Homo sapiens); details: at 1 µM
[6] = biological target: T4, cGMP-dependent protein kinase 2 (Homo sapiens) (UniProt Q13237); details: at 0.1 µM
T4 sequence (whole entry): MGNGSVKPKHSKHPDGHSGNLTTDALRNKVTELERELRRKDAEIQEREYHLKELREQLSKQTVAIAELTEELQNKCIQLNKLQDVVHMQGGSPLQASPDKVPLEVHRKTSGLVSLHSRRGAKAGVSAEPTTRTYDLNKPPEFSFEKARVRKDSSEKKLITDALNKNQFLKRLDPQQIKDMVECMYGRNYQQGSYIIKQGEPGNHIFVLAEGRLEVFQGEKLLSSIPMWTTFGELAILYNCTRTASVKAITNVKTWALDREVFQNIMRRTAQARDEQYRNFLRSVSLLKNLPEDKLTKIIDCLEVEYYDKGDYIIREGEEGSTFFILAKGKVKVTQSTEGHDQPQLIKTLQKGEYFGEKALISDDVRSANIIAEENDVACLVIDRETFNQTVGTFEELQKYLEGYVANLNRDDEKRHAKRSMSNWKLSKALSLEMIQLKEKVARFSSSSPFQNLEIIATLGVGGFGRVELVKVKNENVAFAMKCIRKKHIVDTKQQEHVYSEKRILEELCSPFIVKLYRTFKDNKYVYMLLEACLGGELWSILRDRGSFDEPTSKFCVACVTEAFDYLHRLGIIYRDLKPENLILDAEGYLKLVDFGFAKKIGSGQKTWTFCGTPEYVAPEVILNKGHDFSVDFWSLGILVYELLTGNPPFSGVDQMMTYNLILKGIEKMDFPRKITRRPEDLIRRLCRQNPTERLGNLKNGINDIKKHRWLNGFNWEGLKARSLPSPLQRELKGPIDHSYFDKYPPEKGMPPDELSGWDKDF

[7] = biological target: T4, cGMP-dependent protein kinase 2 (Homo sapiens); details: at 1 µM
[8] = biological target: T5, cAMP-dependent protein kinase catalytic subunit PRKX (Homo sapiens) (UniProt P51817); details: at 0.1 µM
T5 sequence (whole entry): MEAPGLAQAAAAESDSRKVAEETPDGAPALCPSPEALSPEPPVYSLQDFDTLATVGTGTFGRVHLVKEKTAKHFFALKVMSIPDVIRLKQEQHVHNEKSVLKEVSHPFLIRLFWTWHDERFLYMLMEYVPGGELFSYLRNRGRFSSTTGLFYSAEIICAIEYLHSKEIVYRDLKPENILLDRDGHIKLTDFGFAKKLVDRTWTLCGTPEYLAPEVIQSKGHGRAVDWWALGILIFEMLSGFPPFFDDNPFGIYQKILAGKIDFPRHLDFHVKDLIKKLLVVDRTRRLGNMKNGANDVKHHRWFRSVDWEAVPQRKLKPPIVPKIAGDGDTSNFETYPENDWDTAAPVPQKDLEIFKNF

[9] = biological target: T5, cAMP-dependent protein kinase catalytic subunit PRKX (Homo sapiens); details: at 1 µM
[10] = biological target: Rho-associated protein kinase 1 (Homo sapiens) (UniProt Q13464); details: at 0.1 µM;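 note: values are mean percent inhibition of ROCK1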
Chain of Rho-associated protein kinase 1 (Homo sapiens) (Q13464 2-1354 limits assumed): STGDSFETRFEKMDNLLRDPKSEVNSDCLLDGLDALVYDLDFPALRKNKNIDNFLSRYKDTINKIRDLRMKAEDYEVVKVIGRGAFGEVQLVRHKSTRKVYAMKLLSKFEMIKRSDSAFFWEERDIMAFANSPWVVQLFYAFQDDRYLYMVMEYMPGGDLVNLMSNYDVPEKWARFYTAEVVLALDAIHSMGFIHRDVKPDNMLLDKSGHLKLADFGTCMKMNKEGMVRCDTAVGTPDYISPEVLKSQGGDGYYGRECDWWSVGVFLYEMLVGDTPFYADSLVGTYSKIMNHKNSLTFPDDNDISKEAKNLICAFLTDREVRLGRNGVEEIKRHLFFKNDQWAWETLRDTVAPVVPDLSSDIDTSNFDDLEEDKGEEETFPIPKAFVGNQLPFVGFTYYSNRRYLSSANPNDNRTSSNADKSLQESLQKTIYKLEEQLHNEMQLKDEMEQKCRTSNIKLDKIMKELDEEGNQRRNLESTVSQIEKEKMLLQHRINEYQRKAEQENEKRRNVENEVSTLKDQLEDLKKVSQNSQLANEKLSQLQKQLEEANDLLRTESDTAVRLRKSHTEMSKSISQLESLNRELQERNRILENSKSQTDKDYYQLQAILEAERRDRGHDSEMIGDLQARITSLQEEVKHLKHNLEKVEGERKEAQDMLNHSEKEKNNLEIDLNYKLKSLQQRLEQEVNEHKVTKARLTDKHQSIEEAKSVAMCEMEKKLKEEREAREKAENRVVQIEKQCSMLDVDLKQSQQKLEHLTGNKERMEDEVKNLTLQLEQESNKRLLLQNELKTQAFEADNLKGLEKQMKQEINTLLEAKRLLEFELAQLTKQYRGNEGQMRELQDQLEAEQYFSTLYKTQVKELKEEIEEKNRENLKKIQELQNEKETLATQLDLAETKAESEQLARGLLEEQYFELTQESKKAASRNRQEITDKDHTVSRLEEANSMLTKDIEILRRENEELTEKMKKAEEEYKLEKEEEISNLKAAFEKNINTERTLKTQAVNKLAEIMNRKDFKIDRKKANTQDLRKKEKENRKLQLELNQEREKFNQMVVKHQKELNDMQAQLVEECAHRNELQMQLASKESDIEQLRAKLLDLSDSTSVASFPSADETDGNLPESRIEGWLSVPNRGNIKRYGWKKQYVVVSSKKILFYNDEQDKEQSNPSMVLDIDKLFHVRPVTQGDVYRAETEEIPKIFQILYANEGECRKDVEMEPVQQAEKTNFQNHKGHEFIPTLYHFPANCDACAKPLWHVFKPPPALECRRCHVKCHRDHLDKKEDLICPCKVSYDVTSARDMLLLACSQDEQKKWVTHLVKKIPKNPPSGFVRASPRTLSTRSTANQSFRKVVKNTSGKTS

| Structure (SMILES) | inhibition [1] | inhibition [2] | inhibition [3] | inhibition [4] | inhibition [5] | inhibition [6] | inhibition [7] | inhibition [8] | inhibition [9] | inhibition [10] |
| --- | --- | --- | --- | --- | --- | --- | --- | --- | --- | --- |
| COc1ccc(Nc2ncc(-c3ccccc3)o2)cc1OC | 3.42% | 0.5% | 2.14% | 0.71% | 3.32% | 0.93% | 3.83% | -0.11% | -0.56% | -0.21% |
| CN1CCC(n2cnc(-c3ccc(F)cc3)c2-c2ccnc(NCCO)n2)CC1 | 14.8% | 6.16% | 11% | 1.3% | 4.89% | 2.55% | 5.54% | 3.06% | 5.03% | 0.7% |
| COc1c(C(N)=O)cc(-c2ccc(Cl)cc2)cc1-c1ccc(S(N)(=O)=O)cc1 | 1.99% | 4.57% | 4.42% | 4.35% | 9.49% | 3.98% | 8.49% | 1.69% | 3.72% | 2.98% |
| COc1ccc2ncn(-c3cc(O[C@H](C)c4ccccc4C(F)(F)F)c(C(N)=O)s3)c2c1 | 1.77% | -0.52% | 0.07% | 0.03% | 1.49% | 0.1% | 0.7% | -0.2% | -0.15% | 0.72% |
| COC(=O)Nc1nc2ccc(Oc3ccc(NC(=O)Nc4cc(C(F)(F)F)ccc4F)cc3)cc2s1 | 1.09% | 0.52% | 0.53% | 1.65% | 2.05% | 1.07% | 1.92% | 0.15% | -0.17% | 0.74% |
| CNC(=O)c1sc(-n2cnc3cc(OC)c(OC)cc32)cc1OCc1ccccc1C(F)(F)F | 4.27% | 4.09% | 4.54% | 2.58% | 2.12% | 1.27% | 1.38% | 2.66% | 1.17% | 0.61% |
| COc1cc(N2CCN(C(C)C)CC2)ccc1Nc1nc(Nc2cccc3ncccc23)c2cc[nH]c2n1 | 4.37% | -0.78% | 4.56% | -1.01% | 2.36% | 0.84% | 0.42% | 0.02% | -0.18% | 0.12% |
| CS(=O)(=O)Nc1ccc(-c2cc(-c3ccccc3)cc(C(N)=O)c2N)cc1 | 1.14% | 1.65% | 2.57% | 2.68% | 2.84% | 1.37% | 2.4% | 1.16% | 1.26% | 1.5% |
| Cc1nnc(-c2cccc(-c3ccc(C(=O)NCC4CC4)cc3)c2)o1 | 7.93% | 6.14% | 7.35% | 3.58% | 5.43% | 3.23% | 3.44% | 3.54% | 4.63% | 0.97% |
| CCCNc1cccc(-n2ncc3c(N/N=C/c4ccncc4)ncnc32)c1 | 1.21% | 0.66% | 0.02% | 0.73% | 2.57% | 2.7% | 4.72% | 2.18% | 4.42% | 2.35% |
| Nc1nonc1-c1nc2cnccc2n1C1CC1 | 18.3% and 17.4% | 5.14% and 1.26% | 21.9% and 19.9% | 13.6% and 15.4% | 50.7% and 56.1% | 36.7% and 40.2% | 65.8% and 69.3% | 3.44% and 4.71% | 23.7% and 26.4% | 43.6% and 46.2% |
| CS(=O)(=O)CCNCc1ccc(-c2ccc3ncnc(Nc4ccc(OCc5cccc(C(F)(F)F)c5)cc4)c3c2)o1 | 4.34% | 5.01% | 5.61% | 3.52% | 4.77% | 2.31% | 6.67% | 2.61% | 1.41% | 2.09% |
| CCS(=O)(=O)c1ccc(OC)c(Nc2ncc(-c3cccc(C(C)=O)c3)o2)c1 | 1% | 2.85% | 1.31% | 1.67% | 2.08% | -0.65% | 2.63% | 1.59% | 3.12% | 0.01% |
| Fc1ccc(Nc2nccc(-c3c(-c4ccc(C(F)(F)F)cc4)nn4ncccc34)n2)cc1F | 3.98% | 5.05% | 4.35% | 2.4% | 3.28% | 0.92% | 2.82% | 0.62% | -1.3% | 0.45% |
| NS(=O)(=O)c1cccc(N/C=C2\C(=O)Nc3ccccc32)c1 | 11% | 5% | 9.04% | 3.34% | 4.68% | 1.91% | 7.34% | 1.79% | 2.25% | 1.58% |
| CNC(=O)c1cncc(/C=C/c2ccccc2C)c1 | 3.79% | 3.31% | 4.34% | 4.05% | 5.68% | 2.97% | 5.05% | 3.99% | 6.15% | 1.2% |
